# The source made the active and inactive calls.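 The calls were made as follows, unless noted: active = NADPH fluorescence slope more negative than the mean of all samples by about 3 SD, 99.7% confidence; inactive = the rest.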
# Legend:
# [1] = inhibitors of TNFa-induced NFkB p65 translocation, primary screen, imaging, HUVEC, MLSMR starter and 10KST1 sets (AID 438;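 active = inhibition above 20% together with a positive visual image hit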;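 also: compound added about 3h40 before a 20 min TNFalpha stimulation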;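 as to inhibition: signal is the nuclear over cytoplasmic p65 intensity ratio per well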); conditions: HUVEC TNFa-induced p65 nuclear translocation; cell count: measured here: nuclei count (cytotoxicity indicator), at 2.08 µM; inhibition: at 2 µM, stronger effect = higher value, 0% TNFa-plus-vehicle, 100% no-TNFa wells
# [2] = inhibitors of mutant huntingtin aggregation, primary screen, imaging, exon1htt(103Q)mCFP cells, high-content imaging (AID 483;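 active = visual image review flags a hit and inhibition of aggregation exceeds 20%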;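 also: compound exposure lasted 3 days before fixation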;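 as to nuclei count: percent of the per-plate median nuclei count of sample wells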); conditions: exon1htt(103Q)mCFP cell line, aggregate imaging, at 2 µM; inhibition of aggregation: stronger effect = higher value; nuclei count: measured here: cell count, toxicity
# [3] = inhibitors of E-selectin induction by TNFa, primary screen, imaging, HUVEC, immunofluorescence, MLSMR starter and 10KST1 sets (AID 487;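 active = visually confirmed hit in the image check and inhibition above 20%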;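 as to inhibition: signal is fraction of cell area covered by stained E-selectin grains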;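 as to nuclei count: 100% = median nuclei count of all wells on the same plate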); conditions: HUVEC TNFalpha-induced E-selectin immunofluorescence imaging, at 2 µM; inhibition: stronger effect = higher value; nuclei count: measured here: cell number, toxicity
# [4] = molecular target: Voltage-gated potassium channel subunit beta-2 (Rattus norvegicus) (UniProt P62483); assay: KvBeta enzyme negative modulators, primary screen, biochemical, NADPH fluorescence (AID 622;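 active = fluorescence slope higher than the sample average by over 3 SD, cut at about -0.22 in these data, passing the limit was not always enough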;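 also: slope of raw intensity against log time taken from 70 to 1610 s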); conditions: recombinant KvBeta, 4-cyanobenzaldehyde reduction, at 10 µM, stronger effect = higher value
# Sequence of Voltage-gated potassium channel subunit beta-2 (Rattus norvegicus) (P62483 whole entry, looked up): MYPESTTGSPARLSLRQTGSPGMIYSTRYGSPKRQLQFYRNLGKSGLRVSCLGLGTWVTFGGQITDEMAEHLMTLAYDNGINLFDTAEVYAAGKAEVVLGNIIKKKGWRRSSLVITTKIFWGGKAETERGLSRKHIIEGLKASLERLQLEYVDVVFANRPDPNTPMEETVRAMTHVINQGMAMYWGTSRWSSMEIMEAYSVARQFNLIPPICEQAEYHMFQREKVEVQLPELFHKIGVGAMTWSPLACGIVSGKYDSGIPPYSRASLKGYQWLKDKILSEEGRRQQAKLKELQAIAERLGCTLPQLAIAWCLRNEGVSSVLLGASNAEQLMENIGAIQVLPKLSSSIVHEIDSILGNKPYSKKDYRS
# [5] = molecular target: Voltage-gated potassium channel subunit beta-2 (Rattus norvegicus) (UniProt P62483); assay: KvBeta positive modulators, primary screen, biochemical, NADPH fluorescence (AID 623); conditions: Recombinant KvBeta, NADPH fluorescence decrease slope, 10 min; at 10 µM; stronger effect = lower value;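 also: fluorescence intensity change per second fitted from 20 to 320 s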
# [6] = molecular target: Alpha-2C adrenergic receptor (Homo sapiens) (UniProt P18825); assay: modulators of alpha2C/GIRK thallium flux, primary screen, cell-based, HEK293 alpha2C/GIRK1/2 (AID 624;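 active = fluorescence slope after compound addition differing from the mean of all screened samples at 99.7% confidence, in either direction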;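 also: slope of fluorescence ratio to pre-addition baseline per second over 15 to 24 s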); conditions: thallium flux BTC fluorescence, at 10 µM, actives lie on both sides
# Sequence of Alpha-2C adrenergic receptor (Homo sapiens) (P18825 whole entry, looked up): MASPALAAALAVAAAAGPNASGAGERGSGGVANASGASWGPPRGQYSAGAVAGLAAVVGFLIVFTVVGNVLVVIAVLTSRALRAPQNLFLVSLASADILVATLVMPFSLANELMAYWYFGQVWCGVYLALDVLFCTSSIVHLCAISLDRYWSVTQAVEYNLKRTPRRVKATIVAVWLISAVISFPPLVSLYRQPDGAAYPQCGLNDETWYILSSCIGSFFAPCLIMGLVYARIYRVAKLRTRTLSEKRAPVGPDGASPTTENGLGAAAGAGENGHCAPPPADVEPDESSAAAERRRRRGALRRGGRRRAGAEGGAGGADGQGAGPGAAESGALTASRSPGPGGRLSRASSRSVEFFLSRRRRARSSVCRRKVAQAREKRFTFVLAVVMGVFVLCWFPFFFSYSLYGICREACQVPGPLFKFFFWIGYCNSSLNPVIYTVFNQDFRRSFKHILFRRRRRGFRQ
# [7] = inhibitors of Sendai virus-induced IRF3 signaling, primary screen, TLR/RLR signaling modifier project, cell-based, Sendai virus stimulus, luciferase, 10K MLSCN set (AID 602276;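 active = inhibition at or above 50% at 10 µM; inactive = inhibition below 50%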;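 also: firefly luciferase from ISG56 promoter only with Renilla not read in this screen; 0% = Sendai virus plus DMSO and 100% = medium plus DMSO without virus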); conditions: HEK293 RL24 IRF3 luciferase reporter, at 10 µM, stronger effect = higher value
# [8] = inhibitors of poly I:C-induced TLR3 signaling, primary screen, cell-based, poly I:C stimulus, luciferase, 10K MLSCN set (AID 602277;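 active = inhibition of the reporter signal at or above 50%; inactive = inhibition below 50%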); conditions: HEK293-TLR3 RL24 IRF3 luciferase reporter, at 10 µM, stronger effect = higher value
SMILES,cell count [1],inhibition [1],inhibition of aggregation [2],nuclei count [2],inhibition [3],nuclei count [3],fluorescence slope [4],NADPH fluorescence slope [5],slope [6],inhibition [7],inhibition [8]
O=C(OCn1nnc2ccccc2c1=O)C1CCN(S(=O)(=O)c2cccs2)CC1,479,8.9% (inactive),-8.9% (inactive),103%,13.8% (inactive),105%,-0.356 (inactive),9.4e-06 (inactive),0.00571 (inactive),-1.19% (inactive),2% (inactive)
COCCN(CCOC)S(=O)(=O)c1ccc(C(=O)Nc2nnc(C3CC3)o2)cc1,390,-0.2% (inactive),0% (inactive),102%,44.1% (inactive),100%,-0.484 (inactive),-3.8e-05 (inactive),0.00677 (inactive),16.9% (inactive),24.5% (inactive)
COC(=O)c1ccc(CSc2nnc(-c3ccncc3)o2)o1,612,-2.2% (inactive),-8% (inactive),139%,-31.9% (inactive),114%,-0.596 (inactive),-3.4e-05 (inactive),0.00373 (inactive),12% (inactive),13.9% (inactive)
Cc1ccc(S(=O)(=O)N2CCN(S(C)(=O)=O)C2c2ccccc2)cc1 (stereo not drawn),464,0% (inactive),10.2% (inactive),93.5%,11.6% (inactive),114%,-0.372 (inactive),-4.8e-05 (inactive),0.00576 (inactive),8.09% (inactive),26.1% (inactive)
O=C(Cn1nc(Cc2ccncc2)c2ccccc2c1=O)N1CCc2ccccc2C1,726,-7.3% (inactive),-6.8% (inactive),103%,-57.6% (inactive),122%,-0.527 (inactive),-2.1e-05 (inactive),0.0064 (inactive),-3.59% (inactive),15.5% (inactive)
COc1cccc(CNC(=O)CCS(=O)(=O)c2cccc3nsnc23)c1,667,-6.5% (inactive),-34.5% (inactive),112%,8.1% (inactive),109%,-0.513 (inactive),-3.9e-05 (inactive),0.00504 (inactive),13.8% (inactive),24.3% (inactive)
Cn1c(SCc2c(F)cccc2Cl)nnc1-c1cccs1,662,9.6% (inactive),-11.9% (inactive),25.4%,-9.9% (inactive),115%,-0.445 (inactive),-2.8e-05 (inactive),0.00484 (inactive),-93.7% (inactive),-167% (inactive)
COc1cccc(NC(=O)c2nc3nc(C)cc(C(F)F)n3n2)c1,641,-2.9% (inactive),1.9% (inactive),68.8%,-34.9% (inactive),96.6%,-0.567 (inactive),-5.2e-05 (inactive),0.00736 (inactive),3.8% (inactive),4.85% (inactive)
CN(C1CCS(=O)(=O)C1)S(=O)C12CC3CC(CC(C3)C1)C2 (stereo not drawn),150,23.1% (inactive),-16% (inactive),98%,1.8% (inactive),95.7%,-0.533 (inactive),-3.6e-05 (inactive),0.00528 (inactive),-4.43% (inactive),99.5% (active)
Cc1ccc(NC(=O)C2CCCN(S(=O)(=O)c3cnc[nH]3)C2)cc1C (stereo not drawn),626,1.6% (inactive),11.8% (inactive),106%,-102% (inactive),134%,-0.527 (inactive),-2.9e-05 (inactive),0.00769 (inactive),20.9% (inactive),6.37% (inactive)
COC(=O)c1ccccc1NC(=O)c1ccc(-c2ccccc2F)o1,516,-5.3% (inactive),-24.1% (inactive),111%,-37.1% (inactive),103%,-0.469 (inactive),-1.5e-06 (inactive),0.00728 (inactive),19.2% (inactive),-29.6% (inactive)
CCN(CC)CCCN1C(=O)C(=O)/C(=C(/O)c2ccc3c(c2)OCO3)C1c1ccccn1 (stereo not drawn),621,1.8% (inactive),21.9% (inactive),85.9%,-18.3% (inactive),90.7%,-0.495 (inactive),-4.9e-05 (inactive),0.00526 (inactive),-5.97% (inactive),12.1% (inactive)
O=S1(=O)CCC(NS(=O)(=O)/C=C/c2ccccc2)C1 (stereo not drawn),566,-1.6% (inactive),2% (inactive),119%,-1.4% (inactive),96.4%,-0.386 (inactive),-0.000106 (inactive),0.00742 (inactive),4.67% (inactive),14.6% (inactive)
CS(=O)(=O)N(Cc1nc2sc3c(c2c(=O)[nH]1)CCCC3)C1CCCCC1,352,0.8% (inactive),-9.4% (inactive),106%,-6.2% (inactive),110%,-0.612 (inactive),-4.9e-05 (inactive),0.00352 (inactive),4.56% (inactive),14.4% (inactive)
Cc1nc2ccc(S(=O)(=O)NCC(=O)N(C)Cc3ccco3)cc2s1,355,5.2% (inactive),-6.5% (inactive),95.6%,-12.8% (inactive),101%,-0.503 (inactive),-1.2e-05 (inactive),0.00704 (inactive),14.7% (inactive),14.5% (inactive)
COc1ccc(OC)c(NC(=O)CCN2CCC(C)CC2)c1,446,-6.2% (inactive),15.7% (inactive),101%,-120% (inactive),220%,-0.59 (inactive),-3.6e-05 (inactive),0.00565 (inactive),-15.8% (inactive),-0.553% (inactive)
O=C1c2ccccc2C(=O)N1C/C=C/c1ccccc1,320,6.3% (inactive),-5.9% (inactive),98.3%,-3.5% (inactive),112%,-0.495 (inactive),-5.2e-05 (inactive),0.0051 (inactive),21.6% (inactive),25.4% (inactive)
Cc1ccc(C2=Nc3ccccc3NC(C)(c3ccc(C)o3)C2)o1 (stereo not drawn),696,1.6% (inactive),-18.4% (inactive),100%,-39.9% (inactive),100%,-0.54 (inactive),1.2e-05 (inactive),0.00401 (inactive),-47.1% (inactive),-67.9% (inactive)
COc1ccc(N2CCN(c3ccc(NC(=O)C4CCCCC4)cc3C#N)CC2)cc1,676,-0.6% (inactive),-30.8% (inactive),104%,-14.3% (inactive),121%,-0.586 (inactive),-1.7e-05 (inactive),0.00529 (inactive),4.18% (inactive),7.51% (inactive)
CN(CCc1ccccn1)c1ncnc2[nH]ncc12,591,8.1% (inactive),-1.4% (inactive),71.8%,55.8% (active),63.8%,-0.325 (inactive),-3.6e-05 (inactive),0.0053 (inactive),-24.6% (inactive),-53.4% (inactive)
Cc1ccc(Cn2c(=N)c(C(=O)NCc3ccco3)cc3c(=O)n4ccccc4nc32)cc1,491,1.5% (inactive),-19.4% (inactive),95.7%,-83% (inactive),106%,-0.279 (inactive),-5.9e-05 (inactive),0.00216 (inactive),-2.87% (inactive),10.3% (inactive)
CCOc1ccccc1OCC(=O)NCc1ccco1,375,-3.4% (inactive),2.9% (inactive),101%,-16.4% (inactive),92%,-0.409 (inactive),-4.3e-05 (inactive),0.00437 (inactive),11.5% (inactive),9.81% (inactive)
O=C(CN1CCN(Cc2ccccc2F)C1=O)NCc1cccnc1,674,-9.2% (inactive),18.1% (inactive),93.5%,-69.2% (inactive),115%,-0.502 (inactive),2.9e-05 (inactive),0.00712 (inactive),7.76% (inactive),7.56% (inactive)
COc1ccccc1NC(=O)c1oc2ccccc2c1NC(=O)c1cc(OC)c(OC)c(OC)c1,582,-7.6% (inactive),-17.1% (inactive),85.7%,25.8% (inactive),60.4%,-0.36 (inactive),-9.5e-06 (inactive),0.00886 (inactive),36% (inactive),65.9% (active)
O=C(c1cc(C2CC2)on1)N1CCN(C(c2ccccc2)c2ccccc2)CC1,731,-3.5% (inactive),25% (inactive),82%,-61% (inactive),89.3%,-0.573 (inactive),-7.4e-06 (inactive),0.00569 (inactive),7.04% (inactive),35.9% (inactive)
O=C(NCCN1CCCCCC1)c1ccc(CS(=O)(=O)c2ccc(Br)cc2)o1,591,-0.5% (inactive),-28.3% (inactive),98.6%,-63.4% (inactive),103%,-0.445 (inactive),1.2e-05 (inactive),0.00438 (inactive),-15.7% (inactive),16.4% (inactive)
Oc1ccccc1-c1nnc(COc2ccc(Cl)cc2Cl)o1,766,-8.5% (inactive),-1.7% (inactive),127%,-23.4% (inactive),113%,-0.54 (inactive),-2.9e-05 (inactive),0.00718 (inactive),-0.185% (inactive),-1.08% (inactive)
CC1(C)CC(=O)C2=C(C1)NC(=O)CC2c1ccc(N(CCC#N)CCC#N)cc1 (stereo not drawn),432,5.9% (inactive),-2.1% (inactive),109%,21.1% (inactive),116%,-0.376 (inactive),6.8e-05 (inactive),0.00771 (inactive),1.16% (inactive),17.9% (inactive)
